In the library only some 5.7% were active in any assay of this set; here they are far more common.
DAX1 inh-1: DAX1 (NR0B1) inhibitors, primary screen, cell-based, HEK293, Gal4-DAX1, luciferase luminescence; Nuclear receptor subfamily 0 group B member 1 (Homo sapiens), P51843; HEK293 Gal4-DAX1 luciferase reporter; inhibition, % at 6.75 µM; actives 0.99% (n = 340,000); AID 504766, 2011;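 active means inhibition above the mean over all tested compounds plus 3 SD, cut at about 4.2% in these data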;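 further: inhibition shows as a rise in luminescence from relieved DAX1 repression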
Target sequence (P51843 207-470 limits assumed): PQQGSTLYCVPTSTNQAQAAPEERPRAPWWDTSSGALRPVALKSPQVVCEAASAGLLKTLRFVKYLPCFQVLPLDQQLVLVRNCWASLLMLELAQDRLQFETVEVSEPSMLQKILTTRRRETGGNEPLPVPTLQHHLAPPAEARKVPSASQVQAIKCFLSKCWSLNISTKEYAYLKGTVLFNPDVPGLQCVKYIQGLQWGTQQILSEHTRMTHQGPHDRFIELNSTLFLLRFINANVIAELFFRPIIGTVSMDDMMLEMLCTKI
hcDAF-12 act: H. contortus DAF-12 nuclear receptor activators, primary screen, cell-based, luminescence, HEK293, lit1-tk-luc reporter; actives 1.4% (n = 370,000); activation, % at 6.8 µM; HEK293 hcDAF-12 lit1-tk-luc reporter; 0% DMSO, 100% Δ7-dafachronic acid; AID 652067, 2013;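 active means activation above the mean of all tested compounds plus 3 SD, cut at about 5.5% in these data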
DAX1 inh-2: DAX1 (NR0B1) inhibitors on StAR promoter, primary screen, cell-based, luminescence, SF-1 (NR5A1), full-length DAX-1. HEK293T StAR-luciferase reporter, SF-1/DAX-1 repression relief. inhibition, % at 6.8 µM. actives 1.1% (n = 370,000). AID 652010, 2013;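 active means inhibition above the mean over all tested compounds plus 3 SD, cut at about 3.6% in these data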;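 further: higher inhibition means more luminescence from relief of DAX-1 repression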
hgDAF-12 ag: H. glycines DAF-12 receptor agonists, primary screen, cell-based, luminescence, HEK293, GAL4 fusion, UAS-luciferase. Nuclear hormone receptor DAF-12 (Heterodera glycines), GAL4 fusion. HEK293 GAL4-hgDAF12 UAS-luciferase reporter, agonist luminescence; normalized to butyrate control. activation, % at 6.8 µM. actives 1.8% (n = 370,000). AID 687014, 2013;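 active means activation above a cutoff set at the mean of all screened compounds plus 3 SD, cut at about 10% in these data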
AHR act: AHR activators, primary screen, cell-based, luminescence, luciferase reporter, human; Aryl hydrocarbon receptor (Homo sapiens), P35869; AHR-responsive luciferase reporter cells; activation, % at 5 µM; actives 2.5% (n = 320,000); in the data active means activation above about 47%
ssDAF12 agonist: S. stercoralis DAF-12 nuclear receptor activators, primary screen, cell-based, luminescence, HEK293, GRIP1 co-expression, lit1-tk-luc. Nuclear hormone receptor DAF-12 (Strongyloides stercoralis). HEK293 ssDAF-12/GRIP1 lit1-tk-luc reporter; % of 3 µM dafachronic acid response. activation, % at 6.8 µM. actives 1% (n = 370,000). AID 652126, 2013;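 active means activation above the mean over all tested compounds plus 3 SD, cut at about 0.9% in these data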
hgDAF12 conf: H. glycines DAF-12 receptor agonists, confirmation, cell-based, luminescence, HEK293, GAL4-LBD fusion. AID 743050, 2013. HEK293 GAL4-hgDAF12 luciferase reporter, agonist mode; percent of butyrate response. shares compounds with hgDAF-12 ag. actives 80% (n = 3,300). activation, % at 6.8 µM;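 active means mean activation over triplicate wells above the hit cutoff derived from the earlier primary screen, cut at about 11% in these data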
LXRb DAF12 ctr: LXR agonists, Gal4 luciferase reporter, confirmation, counter-screen for hgDAF-12 agonist project, cell-based, luminescence, HEK293, H. glycines campaign; activation, % at 6.8 µM; 3,300 tested, under 10 active; shares compounds with hgDAF-12 ag; 24 h; AID 743051, 2013;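 active means mean activation of the triplicate above a set limit carried over from the primary screen, none filed active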
Large screens that a line does not name were inactive (follow-up assays come after a bar, where shown).

CC(=O)Nc1nc2ccc(NC(=O)c3ccco3)cc2s1	none
Cc1cccc(C2=NN(c3ccc(Br)cc3)[C@@H](C(=O)N3CCOC3=O)[C@@H]2C)c1	none (no result: AHR act)
O=C(Nc1ccc(Br)c(C(F)(F)F)c1)c1ccc(C(F)(F)F)cc1	none (no result: DAX1 inh-1)
O=C(COC(=O)c1ccccc1)Nc1cc(S(=O)(=O)N2CCCCCC2)ccc1Cl	none
COc1ccc(-c2nc3ccc(Cl)cn3c2Cc2ccsc2)cc1OC	none (no result: DAX1 inh-1, AHR act)
c1ccc(N=C(c2cccs2)N2CCOCC2)cc1	none
O=C(Nc1cccc(O)c1)c1ccc(C(F)(F)F)cc1	hgDAF-12 ag 14 | hgDAF12 conf 13 | LXRb DAF12 ctr inactive
Oc1ccccc1C=Nc1ccccc1-c1nc2ccccc2[nH]1	hgDAF-12 ag 18 | hgDAF12 conf inactive | LXRb DAF12 ctr inactive
Cc1ccc(C(=O)c2coc3ccc(O)cc23)cc1	hgDAF-12 ag 18, ssDAF12 agonist 1.1 (no result: AHR act) | hgDAF12 conf 22 | LXRb DAF12 ctr inactive
C/C(CC(=O)Nc1ccc(C)c(Cl)c1)=N\NC(=O)c1ccccn1	hgDAF-12 ag 14 | hgDAF12 conf inactive | LXRb DAF12 ctr inactive
CCc1ccc(NC(=O)Nc2cccs2)cc1	hgDAF-12 ag 14 | hgDAF12 conf 18 | LXRb DAF12 ctr inactive
COc1ccc(OC)c(S(=O)(=O)Nc2ccc(C(=O)Nc3cc(C)on3)cc2)c1	hgDAF-12 ag 16 (no result: DAX1 inh-1, AHR act) | hgDAF12 conf inactive | LXRb DAF12 ctr inactive
Cc1ccc(N(C(=O)c2csnn2)C(C(=O)NC2CCCCC2)c2ccncc2)c(C)c1 (configuration not stated)	none
COc1cc(/C=N/O)ccc1OCc1ccccc1Cl	hgDAF-12 ag 14 | hgDAF12 conf 16 | LXRb DAF12 ctr inactive
COc1ccc2nc(N3C(=O)CC(C(C)c4ccccc4)C3=O)sc2c1 (configuration not stated)	none
O=C(NN1C(=O)c2ccccc2NC1c1ccco1)c1ccc([N+](=O)[O-])cc1 (configuration not stated)	hgDAF-12 ag 18 | hgDAF12 conf inactive | LXRb DAF12 ctr inactive
N#Cc1cc(-c2ccccc2)nnc1Sc1ccccc1	none
CCOCCCNC(=O)CNC(=S)N(Cc1ccccc1F)C1CCCCC1	none
CN(C)C(/C=C/Nc1cccc([N+](=O)[O-])c1)=C(C#N)C#N	none
CNC(=O)c1sccc1-n1cccc1	none
COc1ccc(OCC(=O)NCc2n[nH]c(=O)c3ccccc23)cc1	none
Cc1c(/C=C/C(=O)c2ccc(O)cc2)cnn1C	hgDAF-12 ag 17 | hgDAF12 conf inactive | LXRb DAF12 ctr inactive
COc1ccc(-c2[nH]ncc2CNC(C)CCn2cccn2)cc1F (configuration not stated)	none
COc1ccc(C2=Nc3ccccc3N(C(=O)c3ccc4c(c3)OCO4)C2C(=O)Nc2c(C)cccc2C)cc1 (configuration not stated)	hgDAF-12 ag 14 (no result: DAX1 inh-1, AHR act) | hgDAF12 conf inactive | LXRb DAF12 ctr inactive
Cc1sc(NC(=O)C2C3CCC(O3)C2C(=O)O)nc1-c1ccc(CC(C)C)cc1 (configuration not stated)	hgDAF-12 ag 18 | hgDAF12 conf inactive | LXRb DAF12 ctr inactive
Cn1cccc1/C=C1\SC(=O)N(c2ccccc2)C1=O	hgDAF-12 ag 16 | hgDAF12 conf 20 | LXRb DAF12 ctr inactive
Cc1ccc(NC(=O)COC(=O)C2COc3ccccc3O2)cc1 (configuration not stated)	none
CCOC(=O)C1CCCN(c2c(NCCN3CCCCC3CC)c(=O)c2=O)C1 (configuration not stated)	none
O=C(O)c1cc2ccccc2c2c1C(=O)c1ccccc1-2	none (no result: AHR act)
COc1ccc(C(=O)Nc2ccc3c(c2)OCCO3)cc1Br	hgDAF-12 ag 15 (no result: AHR act) | hgDAF12 conf 15 | LXRb DAF12 ctr inactive
O=C(c1cnsn1)N1CCC(CO)(Cc2cccc(F)c2)CC1	hgDAF-12 ag 15 | hgDAF12 conf inactive | LXRb DAF12 ctr inactive
COc1ccc(S(=O)(=O)Nc2c(F)cccc2F)cc1	none
Nc1c(C(=O)Nc2ccccc2)sc2nc(N3CCOCC3)c3c(c12)CCCC3	DAX1 inh-2 3.8, hgDAF-12 ag 15 (no result: AHR act) | hgDAF12 conf inactive | LXRb DAF12 ctr inactive
Cc1nc2cc(C(=O)O)ccc2s1	hgDAF-12 ag 15 | hgDAF12 conf 17 | LXRb DAF12 ctr inactive
CCCSc1nsc(NC(=O)CCC)n1	hgDAF-12 ag 19 | hgDAF12 conf 15 | LXRb DAF12 ctr inactive
Cc1cc(NO)nc(-c2ccc(Br)cc2)n1	hgDAF-12 ag 13 | hgDAF12 conf 19 | LXRb DAF12 ctr inactive
O=C(NCCC(=O)N1CCN(c2ccccc2O)CC1)c1ccc(Br)cc1	none
CCc1ccc(NC(=O)c2ccc(S(=O)(=O)NCc3cccnc3)cc2)cc1	none
CSc1ccc(C2NC(=O)c3c(sc4c3CCN(C)C4)N2)cc1 (configuration not stated)	none
Clc1ccc2nc(N3CCCCC3)[nH]c2c1	hcDAF-12 act 5.7, DAX1 inh-2 4.5, hgDAF-12 ag 20 | hgDAF12 conf 17 | LXRb DAF12 ctr inactive
Cc1cc(C(=O)Nc2cnc3ccccc3c2)ccc1[N+](=O)[O-]	hgDAF-12 ag 15 | hgDAF12 conf 17 | LXRb DAF12 ctr inactive
Cc1ccccc1Nc1nnc(SCC2CCCCO2)s1 (configuration not stated)	DAX1 inh-2 4.2, hgDAF-12 ag 15 | hgDAF12 conf 17 | LXRb DAF12 ctr inactive
O=C(CN1C(=O)C2CCCCC2C1=O)Nc1ccccc1C(=O)O (configuration not stated)	none
CCOC(=O)c1ccc(N/N=C/c2cc(Br)cc([N+](=O)[O-])c2O)cc1	none
COc1ccc(N2C(=O)CSC23C(=O)N(CC(=O)NC2CCCC2)c2ccccc23)cc1 (configuration not stated)	none
COC(=O)c1ccccc1NC(=S)NC(=O)c1ccccc1	none
O=C(CSc1ccc2c(c1)OCCO2)NCc1ccccc1	none
COCCCn1cnc2oc3nc4ccccc4nc3c2c1=O	hgDAF-12 ag 15 | hgDAF12 conf 19 | LXRb DAF12 ctr inactive
Cc1nn(C)cc1/C=C/C(=O)c1ccccc1	hgDAF-12 ag 18 | hgDAF12 conf 16 | LXRb DAF12 ctr inactive

Bioassay records from PubChem BioAssay.
